The results in this text go back to PubChem BioAssay (EPA / NIEHS).

SMILES strings stand for the structures. Inconclusive results are not listed. A structure can be active in one record and inactive in another. Active and inactive are the calls of the source. The calls were made as follows, unless noted: active = hit-call score of the fitted dose curve at least 0.9, where 1 is the maximum; inconclusive = response in the unintended direction; inactive = score below 0.9.

Test [1] deals with Cytochrome P450 2C19 (Homo sapiens) (UniProt P33261). Nature of the test: NVS_ADME_hCYP2C19: NovaScreen (NVS) CYP450-related Enzyme Activity (ADME) Assay for human CYP2C19 (AID 2283113).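 Also: potency for inhibition seen as loss of fluorescent signal.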 A digest of the protocol: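 Chemicals first screened in duplicate at 10 uM against recombinant human enzyme produced in insect cells; confirmed actives then run as concentration series. Fluorogenic substrate turnover read by fluorescence after 1 h, normalised to acetonitrile.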

Test [2] has as its target human CYP19A1, CYP19A1 (gene 1588) (UniProt P11511). Nature of the test: NVS_ADME_hCYP19A1: NovaScreen (NVS) CYP450-related Enzyme Activity (ADME) Assay for human CYP19A1 (AID 2283098). An outline of the steps:
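Fluorescence intensity read-out; activity taken as signal loss relative to acetonitrile vehicle. Extracted enzyme, specific substrate, no cells, 0.5 h exposure. Duplicate single-point screen at 10 uM, then concentration–response follow-up for actives.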

Test [3] concerns the target Estrogen receptor (Homo sapiens) + Estrogen receptor beta (Homo sapiens) (UniProt P03372+Q92731). Nature of the test: OT_ER_ERaERb_1440: Odyssey Thera (OT) 24-hour HEK293T Protein-Complementation Assay for Estrogen Receptor-alpha/-beta Homodimer (AID 2283356).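 Also: heteromer of ER alpha and ER beta binding domains; hits raise reporter fluorescence and both agonists and antagonists give an increase.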 A digest of the protocol: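 Heterodimerisation of ERα (aa 310-547) and ERβ (aa 263-489) ligand binding domains was tracked as fluorescence gain in stably transfected HEK293T cells following 24 h dosing, normalised to DMSO controls.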

The target of test [4] is human Dual Specificity Protein Phosphatase 3 (DUSP3), DUSP3 (gene 1845) (UniProt P51452). Nature of the test: NVS_ENZ_hDUSP3: NovaScreen (NVS) Enzymatic Assay for human Dual Specificity Protein Phosphatase 3 (DUSP3) (AID 2283152).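 Also: phosphatase activity of recombinant human DUSP3 on a fluorogenic substrate without cells.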 A digest of the protocol:
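Cell-free fluorescence-intensity enzyme activity assay with recombinant protein and substrate; loss of signal fitted relative to DMSO baseline. Primary screen in duplicate at 25 uM, actives then run in concentration series; measured 0 h after dosing.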

Test [5] can be described thus: UKN5_HCS_SBAD2_cell_viability: Viability Assessment in the University of Konstanz (UKN) Leist Lab Neurite Outgrowth Assay in human iPSC-derived immature Dorsal Root Ganglia Neurons (UKN5) (AID 2284056; active = hit-call score of the fitted dose curve at least 0.9, where 1 is the maximum; inactive = score below 0.9). A digest of the protocol: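 iPSC-derived immature peripheral neurons (SBAD2) seeded on Matrigel with CHIR99021, SU5402 and DAPT, dosed 1 h later for 24 h. Viability from Hoechst H-33342 and calcein-AM live staining, high-content imaging; bidirectional fit versus DMSO.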

Test [6] is described as follows: UKN5_HCS_SBAD2_neurite_outgrowth: University of Konstanz (UKN) Leist Lab Neurite Outgrowth Assay in human iPSC-derived immature Dorsal Root Ganglia Neurons (UKN5) (AID 2284070; active = hit-call score of the fitted dose curve at least 0.9, where 1 is the maximum; inactive = score below 0.9). The conditions noted are these: actives raise or lower the signal. A digest of the protocol: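 Neurite area from calcein-AM high-content images after 24 h exposure (staining included), with H-33342 for viability, fitted both directions against DMSO. Cells: thawed immature SBAD2 peripheral neurons, 100.000 cells/cm2, with CHIR99021, SU5402, DAPT; dosing 1 h after seeding.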

In test [7] the target is AR (gene 367) (UniProt P10275). Nature of the test: ACEA_AR_agonist_80hr: ACEA Biosciences xCELLigence Real-Time Cell Analysis on Androgen Receptor Agonism for Proliferation (AID 2283783).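 Also: hits increase impedance growth signal above DMSO baseline.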 An outline of the steps:
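Impedance (RT-CES) growth signal at 80 h post-dose; 22Rv1 cells, 8-pt 1:4 series, top 100 uM final, DMSO ≤0.5%; duplicate plates; gain-of-signal fit relative to DMSO baseline.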

Test [8] concerns the target Nucleoli Translocation, AR (gene 367) (UniProt P10275). Nature of the test: UPITT_HCI_U2OS_AR_TIF2_Nucleoli_Antagonist: University of Pittsburgh U2OS Androgen Receptor-Transcriptional Intermediary Factor 2 (AR-TIF2) Antagonism High Content Imaging Assay for Nucleoli Translocation (AID 2283997). An outline of the steps:
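Compounds are added at 20 uM final concentration in 0.2% DMSO to U2OS cells carrying AR-RFP and TIF2-GFP fusions. Nucleolar AR-RFP fluorescence is then quantified by automated imaging. Antagonism is fitted positively against DHT baseline.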

Test [9] has as its target sheep Cyclooxygenase-1 (Cox1), PTGS1 (gene 443551) (UniProt P05979). Nature of the test: NVS_ENZ_oCOX1: NovaScreen (NVS) Enzymatic Assay for sheep Cyclooxygenase-1 (Cox1) (AID 2283239).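 Also: actives reduce cyclooxygenase activity so potencies are for inhibitors.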 A digest of the protocol:
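Native ovine seminal vesicle protein serves as enzyme source in this biochemical assay. Colorimetric signal is recorded 0.66 h after chemical addition, and decreases versus the DMSO control define activity.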

A short description of test [10]: TOX21_PR_BLA_Followup_Agonist_viability: Viability Assessment in the Tox21 HEK293 Progesterone Receptor (PR) Agonism Beta-lactamase Follow-Up Assay (AID 2283935).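 Also: signal loss means lower viability so actives are cytotoxic.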 An outline of the steps: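 Run multiplexed with the beta-lactamase FRET read, this endpoint measures ATP by CellTiter-Glo luminescence (30 min, room temperature). PR-UAS-bla HEK293T cells received compound 6 hr after plating and were then incubated 16 hr at 37C in 2% stripped serum.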

Test [11] can be described thus: TOX21_PR_BLA_Followup_Antagonist_viability: Viability Assessment in the Tox21 HEK293 Progesterone Receptor (PR) Antagonism Beta-lactamase Follow-Up Assay (AID 2283936).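 Also: cells exposed to compound with R5020 agonist for 16 h; hits lower the luminescence signal meaning cytotoxicity.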 An outline of the steps: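 PR-UAS-bla HEK293T cells in medium with 2% charcoal-stripped FBS were treated with compounds plus R5020 for 16 hr at 37C. After the beta-lactamase read, CellTiter-Glo was added to the same wells and luminescence read after 30 min at room temperature.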

Test [12] is described as follows: TOX21_PR_LUC_Followup_Agonist_viability: Viability Assessment in the Tox21 HEK293 Progesterone Receptor (PR) Agonism Luciferase Follow-Up Assay (AID 2283941).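 Also: loss of signal means cytotoxicity so actives lower viability.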 An outline of the steps:
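Cytotoxicity counter-readout in the PR-A luciferase reporter line HEK293, with 16 h compound exposure at 37C after cells were cultured in charcoal-stripped serum. Cellular ATP quantified by CellTiter-Glo luminescence.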

The target in test [13] is human Esterase Plasma (ES), BCHE (gene 590) (UniProt P06276). Nature of the test: NVS_ENZ_hES: NovaScreen (NVS) Enzymatic Assay for human Esterase Plasma (ES) (AID 2283157). A digest of the protocol: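 Human plasma-derived enzyme, cell-free, colorimetric readout at 0.25 h. Primary screen 25 uM in duplicate; hits (e.g. ≥30% inhibition) rerun singleton up to 50 uM. DMSO = negative control/baseline.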
Chain of human Esterase Plasma (ES), BCHE (gene 590) (P06276 whole entry, looked up): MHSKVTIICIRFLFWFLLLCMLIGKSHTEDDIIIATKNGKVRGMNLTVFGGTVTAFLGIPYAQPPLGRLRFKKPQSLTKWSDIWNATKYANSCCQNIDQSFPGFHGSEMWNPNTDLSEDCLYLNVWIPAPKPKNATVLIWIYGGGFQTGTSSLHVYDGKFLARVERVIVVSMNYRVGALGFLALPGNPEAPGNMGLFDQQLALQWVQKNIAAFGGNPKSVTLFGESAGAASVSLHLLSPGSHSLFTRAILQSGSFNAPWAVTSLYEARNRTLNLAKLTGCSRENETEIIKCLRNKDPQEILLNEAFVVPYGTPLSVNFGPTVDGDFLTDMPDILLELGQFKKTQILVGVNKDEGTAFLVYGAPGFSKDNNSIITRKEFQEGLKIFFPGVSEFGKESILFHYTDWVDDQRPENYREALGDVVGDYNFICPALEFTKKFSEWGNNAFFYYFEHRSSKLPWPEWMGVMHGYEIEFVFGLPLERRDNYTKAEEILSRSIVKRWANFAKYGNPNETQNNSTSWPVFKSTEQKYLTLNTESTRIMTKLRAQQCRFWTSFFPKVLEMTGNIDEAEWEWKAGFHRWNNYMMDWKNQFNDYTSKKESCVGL

Test [14] deals with D(1A) dopamine receptor (Homo sapiens) (UniProt P21728). Nature of the test: NVS_GPCR_hDRD1: NovaScreen (NVS) G Protein-Coupled Receptor Assay for human Dopamine Receptor D1 (DRD1) (AID 2283269). An outline of the steps: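 Cell-free radioligand binding to human DRD1 from HEK293 membranes, read 1 h after dosing by filter-based scintillation counting. Loss of signal versus DMSO baseline marks displacement. Primary screen at 25 uM single concentration in duplicate; actives followed up in concentration series.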
Chain of D(1A) dopamine receptor (Homo sapiens) (P21728 whole entry, looked up): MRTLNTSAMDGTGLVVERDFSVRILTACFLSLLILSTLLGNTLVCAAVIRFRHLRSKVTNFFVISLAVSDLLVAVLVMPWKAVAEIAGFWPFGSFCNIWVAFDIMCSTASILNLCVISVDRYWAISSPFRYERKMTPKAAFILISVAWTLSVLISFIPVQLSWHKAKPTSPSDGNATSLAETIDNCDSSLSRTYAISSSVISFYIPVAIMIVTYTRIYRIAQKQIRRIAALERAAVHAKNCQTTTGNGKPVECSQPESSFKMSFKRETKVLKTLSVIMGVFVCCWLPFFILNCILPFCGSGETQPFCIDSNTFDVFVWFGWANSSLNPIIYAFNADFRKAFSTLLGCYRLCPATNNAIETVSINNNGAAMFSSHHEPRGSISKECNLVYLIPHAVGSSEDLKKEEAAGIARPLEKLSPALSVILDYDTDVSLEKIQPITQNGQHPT

The target of test [15] is rat Adrenergic Receptor, Alpha 2 (Adra2), Non-selective Binding, Adra2a (gene 25083) (UniProt P22909). Nature of the test: NVS_GPCR_rAdra2_NonSelective: NovaScreen (NVS) G Protein-Coupled Receptor Assay for rat Adrenergic Receptor, Alpha 2 (Adra2), Non-selective Binding (AID 2283299). A digest of the protocol: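 Filter-based scintillation counting of radioligand binding to rat cortical membrane receptors, measured 1.25 hours post-dosing; loss of signal versus DMSO indicates displacement. Initial single-concentration duplicate at 25 uM, then concentration series.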
Chain of rat Adrenergic Receptor, Alpha 2 (Adra2), Non-selective Binding, Adra2a (gene 25083) (P22909 whole entry, looked up): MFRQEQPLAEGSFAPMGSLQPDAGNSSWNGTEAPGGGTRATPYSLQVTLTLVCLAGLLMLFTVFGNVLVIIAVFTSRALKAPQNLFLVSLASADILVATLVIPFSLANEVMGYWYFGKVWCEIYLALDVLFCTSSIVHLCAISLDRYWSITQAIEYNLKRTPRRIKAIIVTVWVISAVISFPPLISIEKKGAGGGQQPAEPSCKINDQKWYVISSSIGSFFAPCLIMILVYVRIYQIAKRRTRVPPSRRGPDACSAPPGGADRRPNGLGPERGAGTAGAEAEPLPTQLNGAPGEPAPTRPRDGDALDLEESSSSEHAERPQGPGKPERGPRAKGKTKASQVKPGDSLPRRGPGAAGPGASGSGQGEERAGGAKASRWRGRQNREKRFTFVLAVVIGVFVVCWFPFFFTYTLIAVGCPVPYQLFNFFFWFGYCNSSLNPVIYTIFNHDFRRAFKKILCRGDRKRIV

Test [16] deals with guinea pig Dopamine Transporter (DAT), gene 100714898. Nature of the test: NVS_TR_gDAT: NovaScreen (NVS) Transporter Assay for guinea pig Dopamine Transporter (DAT) (AID 2283369).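 Also: active compounds lower bound radioligand signal relative to DMSO.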 An outline of the steps: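 Test chemicals were incubated 2 h with guinea pig striatal membranes and a radioligand; bound label was separated by filtration and counted. Screening ran at 25 uM, followed by concentration-response testing to a 50 uM maximum.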

Test [17] concerns the target rat Serotonin Transporter (SERT), Slc6a4 (gene 25553) (UniProt P31652). Nature of the test: NVS_TR_rSERT: NovaScreen (NVS) Transporter Assay for rat Serotonin Transporter (SERT) (AID 2283375). An outline of the steps: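 Steps: rat forebrain membranes dosed with chemical (25 uM duplicate primary; concentration series for actives); 1 h incubation; labelled ligand bound, filtered, counted by scintillation. Activity scored as signal loss vs DMSO.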

Test [18] in a line: NVS_IC_rCaBTZCHL: NovaScreen (NVS) Ion Channel Assay for Calcium Channel, Type L, Benzothiazepine Site (CaBTZCHL) (AID 2283337). An outline of the steps: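 Rat cortical membrane preparation incubated 1.5 h with compound and benzothiazepine-site radioligand; loss of filter-bound counts versus DMSO marks displacement. Initial duplicate testing at 25 uM, actives followed up in concentration series.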

Read-out in test [19]: Interferon-inducible T-cell alpha chemoattractant (ITAC), CXCL11 (gene 6373)
Nature of the test: BSK_hDFCGF_ITAC: BioMAP Diversity Plus: hDFCGF Assay for Interferon-inducible T-cell alpha chemoattractant (ITAC) Biomarker Activity (AID 2284251; active = hit-call score of the fitted dose curve at least 0.9, where 1 is the maximum; inactive = score below 0.9). The following applies: primary human foreskin fibroblasts. A digest of the protocol: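 Measured by ELISA, the chemokine level serves as the endpoint in human skin fibroblast primary cultures 24 h after compound addition. Increases relative to DMSO-treated wells define activity.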

Read-out in test [20]: Matrix Metallopeptidase 9 (MMP9), MMP9 (gene 4318)
Nature of the test: BSK_BE3C_MMP9: BioMAP Diversity Plus: BE3C Assay for Matrix Metallopeptidase 9 (MMP9) Biomarker Activity (AID 2284283; active = hit-call score of the fitted dose curve at least 0.9, where 1 is the maximum; inactive = score below 0.9). The conditions noted are these: primary human bronchial epithelial cells. A digest of the protocol: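 Cells were dosed, incubated 24 h, then assayed for MMP-9 by ELISA; activity was fitted upward against DMSO. The system used human lung primary bronchial epithelial cells, with SRB total-protein staining run alongside for cytotoxicity.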

Chain of human Dual Specificity Protein Phosphatase 3 (DUSP3), DUSP3 (gene 1845) (P51452 whole entry, looked up): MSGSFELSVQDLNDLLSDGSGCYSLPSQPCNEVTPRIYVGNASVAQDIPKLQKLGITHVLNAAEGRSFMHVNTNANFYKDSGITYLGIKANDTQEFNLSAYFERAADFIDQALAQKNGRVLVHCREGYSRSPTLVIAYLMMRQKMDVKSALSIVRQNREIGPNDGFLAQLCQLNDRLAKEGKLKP
Chain of Estrogen receptor (Homo sapiens) + Estrogen receptor beta (Homo sapiens) (P03372 whole entry, looked up, the tested form may be a part): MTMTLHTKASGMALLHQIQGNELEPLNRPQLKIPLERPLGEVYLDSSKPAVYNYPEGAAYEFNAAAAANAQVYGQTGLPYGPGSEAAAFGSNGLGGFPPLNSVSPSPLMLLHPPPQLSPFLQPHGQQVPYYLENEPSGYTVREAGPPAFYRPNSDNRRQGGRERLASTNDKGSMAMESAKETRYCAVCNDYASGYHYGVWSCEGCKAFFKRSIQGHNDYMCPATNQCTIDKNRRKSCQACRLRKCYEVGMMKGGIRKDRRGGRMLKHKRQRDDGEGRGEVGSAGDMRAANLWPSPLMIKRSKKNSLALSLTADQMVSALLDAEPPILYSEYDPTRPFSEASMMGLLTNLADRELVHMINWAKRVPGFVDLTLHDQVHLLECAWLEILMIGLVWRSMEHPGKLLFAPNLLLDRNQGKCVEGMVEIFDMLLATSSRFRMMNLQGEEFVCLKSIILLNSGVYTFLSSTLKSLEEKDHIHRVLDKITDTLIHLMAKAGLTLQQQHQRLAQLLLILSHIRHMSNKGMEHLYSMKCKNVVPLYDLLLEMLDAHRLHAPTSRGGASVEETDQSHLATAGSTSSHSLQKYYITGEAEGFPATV
Chain of Estrogen receptor (Homo sapiens) + Estrogen receptor beta (Homo sapiens) (Q92731 whole entry, looked up, the tested form may be a part): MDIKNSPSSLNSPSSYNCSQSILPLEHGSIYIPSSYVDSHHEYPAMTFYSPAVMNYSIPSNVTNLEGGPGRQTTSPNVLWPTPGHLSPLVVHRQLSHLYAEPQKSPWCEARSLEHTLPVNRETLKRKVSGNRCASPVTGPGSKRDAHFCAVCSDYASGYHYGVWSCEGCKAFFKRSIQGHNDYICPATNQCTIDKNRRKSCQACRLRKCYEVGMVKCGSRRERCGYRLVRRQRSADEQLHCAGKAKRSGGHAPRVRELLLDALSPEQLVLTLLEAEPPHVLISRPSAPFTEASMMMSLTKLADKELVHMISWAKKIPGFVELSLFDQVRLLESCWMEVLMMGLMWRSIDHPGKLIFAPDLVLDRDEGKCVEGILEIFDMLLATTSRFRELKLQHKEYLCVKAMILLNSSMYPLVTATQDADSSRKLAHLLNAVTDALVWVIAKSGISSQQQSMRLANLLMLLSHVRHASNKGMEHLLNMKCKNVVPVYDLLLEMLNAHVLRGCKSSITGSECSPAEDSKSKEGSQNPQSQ
Chain of sheep Cyclooxygenase-1 (Cox1), PTGS1 (gene 443551) (P05979 whole entry, looked up): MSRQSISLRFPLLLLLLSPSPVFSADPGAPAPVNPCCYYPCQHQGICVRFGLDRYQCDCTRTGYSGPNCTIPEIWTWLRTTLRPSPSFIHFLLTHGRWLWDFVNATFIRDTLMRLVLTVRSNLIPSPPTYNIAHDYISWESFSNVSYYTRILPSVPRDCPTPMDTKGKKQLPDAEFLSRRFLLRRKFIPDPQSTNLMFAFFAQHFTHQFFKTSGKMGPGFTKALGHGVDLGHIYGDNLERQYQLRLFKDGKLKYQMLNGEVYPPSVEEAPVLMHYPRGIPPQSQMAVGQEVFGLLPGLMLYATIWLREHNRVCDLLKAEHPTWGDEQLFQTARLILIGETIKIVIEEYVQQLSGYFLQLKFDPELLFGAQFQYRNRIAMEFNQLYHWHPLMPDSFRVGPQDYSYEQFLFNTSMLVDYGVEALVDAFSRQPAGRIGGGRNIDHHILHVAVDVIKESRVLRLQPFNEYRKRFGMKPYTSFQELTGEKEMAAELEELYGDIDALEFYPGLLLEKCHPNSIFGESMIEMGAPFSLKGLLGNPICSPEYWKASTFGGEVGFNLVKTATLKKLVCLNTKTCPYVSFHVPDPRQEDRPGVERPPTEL
Chain of rat Serotonin Transporter (SERT), Slc6a4 (gene 25553) (P31652 whole entry, looked up): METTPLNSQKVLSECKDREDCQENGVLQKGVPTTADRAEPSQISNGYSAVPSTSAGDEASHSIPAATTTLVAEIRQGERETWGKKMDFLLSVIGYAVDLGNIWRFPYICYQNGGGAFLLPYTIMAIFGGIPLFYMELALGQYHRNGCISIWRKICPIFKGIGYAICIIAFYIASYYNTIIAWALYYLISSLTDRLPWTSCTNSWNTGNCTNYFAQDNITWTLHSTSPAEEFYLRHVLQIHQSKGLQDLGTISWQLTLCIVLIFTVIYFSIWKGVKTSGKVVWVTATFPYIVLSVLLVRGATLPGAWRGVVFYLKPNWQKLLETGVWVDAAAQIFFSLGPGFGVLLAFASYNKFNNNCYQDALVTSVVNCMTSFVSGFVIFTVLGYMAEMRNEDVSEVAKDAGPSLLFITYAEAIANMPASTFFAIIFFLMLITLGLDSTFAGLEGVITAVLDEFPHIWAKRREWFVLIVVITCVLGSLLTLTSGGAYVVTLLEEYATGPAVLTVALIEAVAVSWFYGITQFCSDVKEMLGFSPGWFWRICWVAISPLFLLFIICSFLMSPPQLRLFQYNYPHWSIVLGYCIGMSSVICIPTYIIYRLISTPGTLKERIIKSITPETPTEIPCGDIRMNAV
Chain of human CYP19A1, CYP19A1 (gene 1588) (P11511 whole entry, looked up): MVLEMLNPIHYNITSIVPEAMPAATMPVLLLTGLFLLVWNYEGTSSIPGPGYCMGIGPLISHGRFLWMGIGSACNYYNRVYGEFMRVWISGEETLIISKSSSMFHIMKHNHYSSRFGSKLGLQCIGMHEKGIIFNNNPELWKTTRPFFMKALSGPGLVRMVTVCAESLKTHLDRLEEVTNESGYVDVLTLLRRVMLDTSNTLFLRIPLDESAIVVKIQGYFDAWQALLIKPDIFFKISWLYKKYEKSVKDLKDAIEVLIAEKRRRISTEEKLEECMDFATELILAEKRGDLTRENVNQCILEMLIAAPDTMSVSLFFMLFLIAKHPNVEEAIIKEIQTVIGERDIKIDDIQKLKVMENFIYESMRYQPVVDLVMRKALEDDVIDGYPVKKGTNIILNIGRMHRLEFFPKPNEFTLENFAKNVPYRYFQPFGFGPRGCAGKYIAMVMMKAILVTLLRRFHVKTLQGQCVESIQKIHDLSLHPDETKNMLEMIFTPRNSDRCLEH

As a reminder, the AC50 is the concentration at which the activity in the assay is half-maximal. Turning to `CN(C)c1ccc(C(c2ccccc2)c2ccc(N(C)C)cc2)cc1`, the AC50 in test [1] is 0.356 µM (active).
Consider `CC1=NN(c2cc(Cl)c(S(=O)(=O)O)cc2Cl)C(=O)C1N=Nc1ccc(S(=O)(=O)O)cc1` (stereo not drawn), for which the call in test [2] was inactive.
In the case of `C=C1CC[C@H]2C[C@@H]1C2(C)C`, the outcome in [3] was inactive.
`CC1(C)S[C@@H]2[C@H](NC(=O)[C@H](N)c3ccccc3)C(=O)N2[C@H]1C(=O)O`: the AC50 in test [4] was 8.24 µM (active). The result in test [5] and in test [6] was inactive.
As to `Cc1cc(C)c(S(=O)(=O)O)cc1N=Nc1cc(S(=O)(=O)O)c2ccccc2c1O`, the compound was classed as inactive in test [7] and in test [8].
Regarding `COC(=O)c1ccccc1`, the compound was called inactive in [9].
Turning to `C[C@H]1C[C@H]2[C@@H]3CCC4=CC(=O)C=C[C@]4(C)[C@@]3(F)[C@@H](O)C[C@]2(C)[C@@]1(O)C(=O)CO`, the compound was called inactive in [10], in test [11] and in [12].
Turning to `CN(C)CCC(c1ccc(Cl)cc1)c1ccccn1` (stereo not drawn), the AC50 in test [13] was 19.9 µM (active); in test [14], 12.1 µM (active); in [15], 13.9 µM (active); in test [16] it was 3.05 µM (active); in [17], 2.95 µM (active).
As for `CC(C)CC(=O)O`, the AC50 in test [9] is 25 µM (active).
Turning to `CCCCCCCCCCCCCCCCCC[N+](C)(C)C`, the AC50 in test [4] was 7.9 µM (active); in [14], 2.53 µM (active). In addition, the result in [18] was inactive.
As to `O=C(OCc1ccccc1)c1ccccc1`, the outcome in test [2] was inactive.
Regarding `CCCCCCC1CCC(=O)O1` (stereo not drawn), the outcome in test [3] was inactive.
With `Sc1nc2ccccc2s1`, in [1], the AC50 is 5 µM (active).
In the case of `O=C(c1ccccc1)c1ccccc1O`, the result in test [8] was inactive.
Consider `CN(C)Cc1cc(C(C)(C)C)c(O)c(C(C)(C)C)c1`, for which, in test [19], the AC50 was 20 µM (active) and the result was inactive. In test [20], the AC50 was 10.7 µM (active) and the result was inactive.
For `O=C(C(=O)c1ccccc1)c1ccccc1`, the result in test [18] was inactive. In test [16], the AC50 is 3.77 µM (active).
Consider `CO[Si](CCCNCCN)(OC)OC`, for which the compound was called inactive in test [7].
Regarding `Oc1cccc2ccccc12`, the result in test [5] and in [6] was inactive.
`c1cc[c]([Bi]([c]2ccccc2)[c]2ccccc2)cc1`: the compound was called inactive in [10], in [11] and in test [12].
Take `CC[N+](CC)(CC(=O)Nc1c(C)cccc1C)Cc1ccccc1`: the figures for the AC50 in [13], in [15] and in [18] were 3.7 µM (active), 18.7 µM (active) and 7.02 µM (active), respectively. Also, the compound was called inactive in test [17].
As for `CC[N+](CC)(CC(=O)Nc1c(C)cccc1C)Cc1ccccc1` (tested in a mixture with another compound), the outcome in test [19] and in [20] was inactive.
